MITF inh – MITF inhibition; inhibition, % (test concentration not listed); TRPM1 promoter luciferase, luminescence, 24 h; 0.28% of 37,000 active; in the data active means inhibition above about 85%; inconclusive means no clear call, values can overlap the other calls; inactive means below about 68%;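 further: human melanocyte line stably carrying TRPM1 promoter luciferase reporter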
Shh pathway inh – Sonic Hedgehog pathway inhibition | AID 2313 | inhibition, % (no concentration beside the values) | Shh-LIGHT2 Gli-luciferase reporter, 30 h | 2.1% of 22,000 active;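 active means mean inhibition across valid replicates above about 65%, limit read from the data; inconclusive means mean under the limit, yet half or more replicates past it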;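 further: pathway switched on by Shh-conditioned medium diluted 1 in 25 in low serum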
NOMO-1 viab – STK33 inhibitor candidate reducing NOMO-1 cell viability; inhibition, % (no concentration beside the values); NOMO-1 AML viability, CellTiter-Glo luminescence, 72 h; AID 2330; 7.5% of 37,000 active; in the data active means inhibition above about 80%; inconclusive means no clear call, values can overlap the other calls
Active calls of the source: *; ? = inconclusive; · = no result given. A selection: hits, their analogues and other compounds. The true share with any hit is near 7.9%.

SMILES	MITF inh	Shh pathway inh	NOMO-1 viab
CC(C)c1ccc2oc(-c3ccc(Cl)c(NC(=O)COc4ccc([N+](=O)[O-])cc4)c3)nc2c1	19.1	·	110.2*
C[C@@H]1CN([C@@H](C)CO)C(=O)Cc2cc(NC(=O)Nc3ccc(C(F)(F)F)cc3)ccc2O[C@@H]1CN(C)Cc1ccc(Oc2ccccc2)cc1	5.2	15.1	127.6*
C[C@H](CO)N1C[C@H](C)[C@H](CN(C)S(=O)(=O)c2ccc(Cl)cc2)Oc2ccc(NC(=O)Nc3ccc(C(F)(F)F)cc3)cc2C1=O	42.0	·	63.3
C[C@@H]1CN([C@@H](C)CO)C(=O)c2cc(NC(=O)Nc3ccc4c(c3)OCO4)ccc2O[C@@H]1CN(C)Cc1ccc(Cl)c(Cl)c1	2.4	·	95.3*
CCc1nc2c(cnn2-c2ccccc2)c(=O)n1CCc1ccccc1	13.2	-12.9	113.2*
O=c1cc(-c2ccc(O)cc2)oc2cc(O)c(C3OC(CO)C(O)C(O)C3O)c(O)c12 (stereo not given)	-7.9	-4.8	64.4
C[C@H](CO)N1C[C@H](C)[C@H](CN(C)C(=O)Nc2ccccc2)Oc2ccc(NC(=O)Nc3ccc4c(c3)OCO4)cc2CC1=O	-13.2	-22.2	6.6
Cc1ccccc1NC(=O)CC(C(=O)O)N1CCOCC1 (stereo not given)	-24.9	·	-14.4
COC(=O)c1c(NC(=O)COc2ccccc2C(C)C)sc2c1CCCC2	-3.3	·	11.5
C[C@@H]1CN([C@@H](C)CO)C(=O)c2cccc(NC(=O)c3nc4ccccc4s3)c2O[C@H]1CN(C)CC1CCCCC1	11.1	34.2	?
COc1ccc(NC(=O)CSc2nnc3sc4ccccc4n23)cc1	-23.1	·	-12.6
O=C(O)CSc1n[nH]c(-c2cccs2)n1	-5.1	-19.2	13.4
C[C@H]1CN([C@@H](C)CO)C(=O)c2cccc(NC(=O)c3cnccn3)c2O[C@H]1CN(C)Cc1ccc(C(=O)O)cc1	-4.4	-8.9	7.7
COc1ccc(S(=O)(=O)Nc2cccc3c2O[C@@H](CN(C)CC2CCCCC2)[C@H](C)CN([C@@H](C)CO)C3=O)cc1	2.5	-66.9	4.2
O=C(CC(Sc1ccc(Br)cc1)C(=O)O)c1ccc(Cl)cc1 (stereo not given)	6.1	53.0	115.4*
CC(=O)N[C@H]1[C@H](O[C@H]2CC[C@@]3(C)C(CC[C@]4(C)C3CC=C3[C@@H]5CC(C)(C)CC[C@]5(C(=O)OC5OCC(O)C(O)C5O)C(O)C[C@]34C)C2(C)C)O[C@H](COC2OCC(O)C(OC3OCC(O)C(O)C3O)C2O)[C@@H](O[C@@H]2O[C@@H](C)[C@H](O)[C@@H](O)[C@H]2O[C@@H]2O[C@@H](C)[C@H](O)[C@@H](O)[C@H]2O)[C@@H]1O (stereo not given in full)	-48.7	32.6	52.3
C[C@H](CO)N1C[C@H](C)[C@H](CN(C)Cc2ccc3c(c2)OCO3)Oc2ccc(NC(=O)Nc3ccc(F)cc3)cc2C1=O	-12.2	31.2	88.9*
COc1c(S(=O)(=O)N2CCCN(S(=O)(=O)c3ccc(Cl)c(Cl)c3OC)CC2)ccc(Cl)c1Cl	-20.1	·	12.0
COc1ccc(OC)c(C2Nc3nc4ccccc4n3C(C)=C2C(=O)Nc2ccc(C)cc2C)c1 (stereo not given)	5.4	·	85.4*
COc1ccc(NC(=O)Nc2cccc3c2O[C@H](CN(C)Cc2ccc(C(F)(F)F)cc2)[C@@H](C)CN([C@H](C)CO)C3=O)cc1	15.9	4.7	106.2*
S=C(NCCc1ccccc1)N1CCc2ccccc21	-53.7	-21.7	32.9
C=C1C(=O)O[C@H]2CC(C)C3CC[C@@]4(C)O[C@@]34CC12 (stereo not given in full)	·	-15.9	·
C=C1CC[C@H]2[C@](C)(CCC[C@]2(C)C(=O)OC)[C@H]1CC/C(C)=C/C(=O)O	24.0	-23.4	5.2
Cc1cc2ncc(-c3ccccc3)nc2cc1C	18.3	-152.4	19.5
COc1ccc(NC(=O)CC2NC(=O)NC2=O)cc1 (stereo not given)	-0.7	·	-3.6
SMILES	MITF inh	Shh pathway inh	NOMO-1 viab
Cc1cc(C)c(C)c(S(=O)(=O)NCc2ccc(C(=O)Nc3ccncc3)cc2)c1C	50.3	·	102.8*
C[C@@H]1CN([C@@H](C)CO)C(=O)c2cc(NC(=O)Cc3ccccc3)ccc2O[C@@H]1CN(C)Cc1ccc(-c2ccccc2)cc1	-1.4	·	35.4
Cc1c(Cl)cccc1NC(=O)CSc1nc(-c2ccccc2)cs1	-6.2	·	2.4
Cc1noc(C)c1S(=O)(=O)Nc1cccc2c1O[C@@H](CN(C)S(=O)(=O)c1ccccc1)[C@@H](C)CN([C@@H](C)CO)C2=O	-6.8	27.7	9.3
C[C@H]1CN([C@@H](C)CO)C(=O)Cc2cc(NC(=O)Nc3cccc4ccccc34)ccc2O[C@@H]1CN(C)Cc1ccncc1	-4.6	9.4	15.7
C[C@H]1CN([C@@H](C)CO)C(=O)Cc2cc(NC(=O)C3CCCCC3)ccc2O[C@H]1CN(C)CC1CCCCC1	-10.6	26.7	21.9
Cn1c(SCC(=O)Nc2cccc(F)c2)nnc1-c1ccc(Cl)cc1	16.1	·	7.3
O=C(CCc1ccc(O)cc1)CC(O)CCc1ccc(O)c(O)c1 (stereo not given)	10.7	-5.9	85.3*
CC1CCc2nc(NC(=O)c3ccc(Cc4ccccc4)cc3)sc2C1 (stereo not given)	4.4	-4.9	?
COC(=O)CNC(=O)c1cn(-c2ccccc2)nc1-c1ccc(OC)cc1	-8.5	·	112.7*
C[C@H](CO)N1C[C@H](C)[C@H](CN(C)Cc2ccc3c(c2)OCO3)Oc2ccc(NC(=O)Nc3ccc4c(c3)OCO4)cc2C1=O	1.3	19.2	93.4*
CCn1c(SCC(=O)N2CCN(c3ccccc3)CC2)nnc1-c1ccccc1O	66.4	·	15.8
CC(=O)Nc1ccc(NC(=O)CNS(=O)(=O)c2c(C)cc(C)cc2C)cc1	-4.1	·	-3.1
O=C(COc1ccc(C(=O)Nc2ccccc2Cl)cc1)Nc1cc(Cl)cc(Cl)c1	20.4	·	16.1
COC1OC(OC)C(O)(CC[C@@]2(O)[C@H](C)C[C@@H](O)C3[C@@](C)(CO)CCC[C@]32C)C1O (stereo not given in full)	-37.5	5.2	81.7*
C=C1C(=O)O[C@H]2C1CCC(=C)[C@@H]1C[C@H](OC(=O)C=C(C)C)C(=C)[C@@H]12 (stereo not given in full)	11.9	7.5	96.5*
Cc1cc(N(CC(=O)Nc2ccccc2C(=O)N2CCCC2)S(C)(=O)=O)ccc1Br	-9.8	·	1.8
C[C@@H]1CN([C@H](C)CO)C(=O)c2cccc(NC(=O)c3cnccn3)c2O[C@@H]1CN(C)Cc1ccc(Cl)c(Cl)c1	-5.9	34.1	35.1
O=c1cc(CSc2n[nH]c(-c3cccs3)n2)c2ccc(O)cc2o1	-9.4	-12.1	15.1
C[C@@H]1CN([C@@H](C)CO)C(=O)Cc2cc(NC(=O)Nc3cccc4ccccc34)ccc2O[C@@H]1CN(C)Cc1ccc2c(c1)OCO2	25.7	-0.2	96.6*
C[C@@H]1CCCCO[C@H](CN(C)CC2CCCCC2)[C@@H](C)CN([C@H](C)CO)C(=O)c2cc(NS(=O)(=O)c3cccs3)ccc2O1	-6.4	-37.6	36.9
C[C@@H]1CN([C@@H](C)CO)C(=O)c2cc(NS(=O)(=O)c3ccc(F)cc3)ccc2O[C@H]1CN(C)Cc1ccc2c(c1)OCO2	1.5	·	7.1
Cn1c(SCC(=O)c2ccc(F)cc2)nnc1-c1cccc([N+](=O)[O-])c1	-6.8	·	0.6
COc1cc(O)cc2cc3c(c(O)c12)C(=O)C[C@@](C)(O)C3	-6.8	-12.6	8.1
C[C@H]1CN([C@@H](C)CO)C(=O)c2cccc(NC(=O)C3CCOCC3)c2O[C@@H]1CN(C)Cc1ccncc1	-1.6	-11.0	1.5
C[C@H](CO)N1C[C@H](C)[C@H](CN(C)Cc2ccncc2)Oc2ccc(NC(=O)Cc3cn(C)c4ccccc34)cc2C1=O	13.3	2.0	69.5
COc1cc(CCC(O)CC(=O)CCc2ccccc2)ccc1O (stereo not given)	·	15.5	·

Bioassay records deposited in PubChem by Broad Institute.
